According to PubChem BioAssay (EPA / NIEHS):
“And” between values parts separate entries of the source, which are not always exact repeats. Identical values can stand only once. The source made the active and inactive calls. How the source made its calls: active means hit-call score of the fitted dose curve at least 0.9, where 1 is the maximum; inactive means score below 0.9.

What was measured:
[1] = ATG_CRE_CIS: Attagene CIS-FACTORIAL HepG2 Assay for human cAMP Responsive Element (CRE) binding protein 3 (AID 2282926); conditions: HepG2 CRE cis-reporter, Attagene multiplexed mRNA; actives raise or lower the signal
Procedure, shortened: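 We dosed HepG2 cells bearing multiple cis-promoter reporter units for 24 h and measured reporter mRNA by RT-PCR with capillary electrophoresis detection. Bidirectional concentration-response fitting used DMSO as negative control.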

[2] = ATG_CMV_CIS: Attagene CIS-FACTORIAL HepG2 Assay for human CMV (Internal Marker) (AID 2282928); conditions: HepG2 CMV promoter reporter, transcription factor profiling; actives raise or lower the signal;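 further: endpoint acts as a background internal control marker rather than a target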
Procedure, shortened: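 After transient transfection of HepG2 with reporter transcription units driven by cis-regulatory promoters, cells receive test chemical for 24 h. Labeled reporter amplicons, digested with HpaI, are sized and quantified by capillary electrophoresis against DMSO.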

[3] = ATG_DR4_LXR_CIS: Attagene CIS-FACTORIAL HepG2 Assay for human Liver X Receptor (LXR), DR4 submotif (AID 2282929); conditions: HepG2 Attagene DR4 cis-reporter, mRNA transcription; actives raise or lower the signal
Procedure, shortened: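 The endpoint is DR4-element-driven reporter transcripts after 24 h chemical exposure of transfected HepG2 cells. These were measured via RT-PCR and capillary electrophoresis, and gain or loss of signal was fitted relative to DMSO controls.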

[4] = biological target: Aryl hydrocarbon receptor (Homo sapiens) (UniProt P35869); assay: ATG_Ahr_CIS: Attagene CIS-FACTORIAL HepG2 Assay for human Aryl Hydrocarbon Receptor (Ahr) (AID 2282930); conditions: HepG2 AhR cis-factorial reporter transcription; actives raise or lower the signal
Aryl hydrocarbon receptor (Homo sapiens), sequence (P35869 whole entry, looked up): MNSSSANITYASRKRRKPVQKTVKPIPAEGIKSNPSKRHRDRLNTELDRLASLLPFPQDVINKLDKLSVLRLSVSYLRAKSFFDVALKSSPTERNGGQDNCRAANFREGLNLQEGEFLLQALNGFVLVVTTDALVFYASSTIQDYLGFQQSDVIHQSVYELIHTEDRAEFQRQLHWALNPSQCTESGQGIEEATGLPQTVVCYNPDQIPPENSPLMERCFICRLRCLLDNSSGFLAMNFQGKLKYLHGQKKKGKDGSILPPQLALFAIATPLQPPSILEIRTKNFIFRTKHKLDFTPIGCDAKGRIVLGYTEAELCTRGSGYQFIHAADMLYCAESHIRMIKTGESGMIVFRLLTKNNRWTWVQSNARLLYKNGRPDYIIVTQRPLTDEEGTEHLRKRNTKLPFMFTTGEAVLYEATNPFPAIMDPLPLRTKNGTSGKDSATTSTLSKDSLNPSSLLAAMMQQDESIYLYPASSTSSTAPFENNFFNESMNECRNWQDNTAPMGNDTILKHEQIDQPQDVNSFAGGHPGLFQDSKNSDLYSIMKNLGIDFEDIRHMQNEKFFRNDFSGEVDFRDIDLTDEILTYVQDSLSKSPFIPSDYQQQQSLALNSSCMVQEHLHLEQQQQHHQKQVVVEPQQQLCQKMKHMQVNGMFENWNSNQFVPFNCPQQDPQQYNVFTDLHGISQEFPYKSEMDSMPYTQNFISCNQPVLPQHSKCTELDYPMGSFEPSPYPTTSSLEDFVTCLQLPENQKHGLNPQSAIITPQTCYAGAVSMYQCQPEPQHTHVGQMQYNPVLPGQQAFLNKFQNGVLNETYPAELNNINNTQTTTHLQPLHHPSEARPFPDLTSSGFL
Procedure, shortened: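 HepG2 cells transiently transfected with cis-element-driven multiplexed reporter transcription units; endogenous transcription factor activity measured as reporter mRNA 24 h after dosing. RT-PCR, 6-FAM labelling, HpaI digestion, capillary electrophoresis; bidirectional fitting versus DMSO baseline.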

[5] = ATG_AP_1_CIS: Attagene CIS-FACTORIAL HepG2 Assay for human Activator Protein 1 (AP-1) (AID 2282931); conditions: HepG2 Attagene cis-factorial AP-1 reporter mRNA; actives raise or lower the signal
Procedure, shortened: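 Readout is reporter transcript level from endogenous transcription factor activity, quantified by RT-PCR with fluorescent primer extension and capillary electrophoresis. Transiently transfected HepG2 cells, 24 h exposure. Curves fitted both directions versus DMSO.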

[6] = ATG_BRE_CIS: Attagene CIS-FACTORIAL HepG2 Assay for human Bone Morphogenetic Protein (BMP) Response Element (BRE) (AID 2282933); conditions: HepG2 BMP response element reporter, Attagene transcription factor profiling; actives raise or lower the signal
Procedure, shortened: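 Multiplexed cis-reporter assay, HepG2, 24 h exposure. mRNA from reporter units quantified via RT-PCR/CE; DMSO baseline; bidirectional curve fit.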

[7] = biological target: Retinoic acid receptor alpha (Homo sapiens) (UniProt P10276); assay: ATG_DR5_RAR_CIS: Attagene CIS-FACTORIAL HepG2 Assay for human Retinoic Acid Receptor Alpha (RARE), DR5 submotif (AID 2282934); conditions: HepG2 Attagene cis-factorial RARE DR5 reporter, mRNA; actives raise or lower the signal;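 on AC50: reporter responds to endogenous RAR alpha beta and gamma in HepG2 not RARA alone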
Retinoic acid receptor alpha (Homo sapiens), sequence (P10276 whole entry, looked up): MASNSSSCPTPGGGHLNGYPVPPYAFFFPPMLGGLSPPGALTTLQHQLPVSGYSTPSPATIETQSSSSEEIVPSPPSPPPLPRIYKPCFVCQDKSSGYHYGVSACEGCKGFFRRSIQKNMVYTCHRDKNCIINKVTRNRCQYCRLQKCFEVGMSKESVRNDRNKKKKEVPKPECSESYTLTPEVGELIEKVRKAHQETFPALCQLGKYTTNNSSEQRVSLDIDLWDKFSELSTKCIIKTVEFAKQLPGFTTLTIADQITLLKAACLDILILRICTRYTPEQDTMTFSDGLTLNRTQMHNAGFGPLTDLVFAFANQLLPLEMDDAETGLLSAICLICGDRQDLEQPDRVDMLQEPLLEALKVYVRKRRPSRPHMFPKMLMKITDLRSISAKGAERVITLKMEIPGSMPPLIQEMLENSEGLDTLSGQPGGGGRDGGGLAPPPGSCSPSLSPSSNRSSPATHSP
Procedure, shortened: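 HepG2 cells transiently transfected with multiplexed reporter units under cis (DR5 RARE) promoters, so endogenous transcription factor activity is measured. After 24 h compound exposure, reporter mRNA is quantified by RT-PCR with fluorescent labelling and capillary electrophoresis; bidirectional fitting versus DMSO.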

[8] = biological target: Transcription factor E2F1 (Homo sapiens) (UniProt Q01094); assay: ATG_E2F_CIS: Attagene CIS-FACTORIAL HepG2 Assay for human E2F Transcription Factor 1 (AID 2282935); conditions: HepG2 Attagene cis-reporter, E2F reporter RNA transcripts; actives raise or lower the signal
Transcription factor E2F1 (Homo sapiens), sequence (Q01094 whole entry, looked up): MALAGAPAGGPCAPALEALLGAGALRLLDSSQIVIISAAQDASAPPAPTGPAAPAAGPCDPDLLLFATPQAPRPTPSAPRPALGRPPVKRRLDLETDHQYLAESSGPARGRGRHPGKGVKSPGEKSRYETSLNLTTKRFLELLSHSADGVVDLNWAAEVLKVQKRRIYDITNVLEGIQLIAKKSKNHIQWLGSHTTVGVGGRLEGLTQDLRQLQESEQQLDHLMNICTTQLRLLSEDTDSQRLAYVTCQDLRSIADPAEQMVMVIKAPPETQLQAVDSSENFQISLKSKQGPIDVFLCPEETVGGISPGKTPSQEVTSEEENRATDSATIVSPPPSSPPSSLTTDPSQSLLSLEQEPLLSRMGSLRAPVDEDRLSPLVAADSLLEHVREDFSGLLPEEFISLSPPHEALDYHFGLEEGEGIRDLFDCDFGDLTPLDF
Procedure, shortened: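 Multiplexed cis-reporter assay: HepG2, transient transfection, 24 h dosing, mRNA quantitation by labeled RT-PCR and CE.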

[9] = ATG_AP_2_CIS: Attagene CIS-FACTORIAL HepG2 Assay for human Activator Protein 2 (AP-2) (AID 2282932); conditions: HepG2 AP-2 cis-reporter, Attagene transcription factor profiling; actives raise or lower the signal
Procedure, shortened: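 Bidirectional curve fitting against DMSO was applied to reporter mRNA signals from HepG2 cells 24 h after dosing. Cis-promoter reporter units, transiently transfected, were read by RT-PCR plus capillary electrophoresis.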

[10] = biological target: CCAAT/enhancer-binding protein beta (Homo sapiens) (UniProt P17676); assay: ATG_C_EBP_CIS: Attagene CIS-FACTORIAL HepG2 Assay for human CCAAT/Enhancer Binding Protein (C/EBP) beta (AID 2282927); conditions: HepG2 Attagene cis-factorial transcription factor reporter; actives raise or lower the signal
CCAAT/enhancer-binding protein beta (Homo sapiens), sequence (P17676 whole entry, looked up): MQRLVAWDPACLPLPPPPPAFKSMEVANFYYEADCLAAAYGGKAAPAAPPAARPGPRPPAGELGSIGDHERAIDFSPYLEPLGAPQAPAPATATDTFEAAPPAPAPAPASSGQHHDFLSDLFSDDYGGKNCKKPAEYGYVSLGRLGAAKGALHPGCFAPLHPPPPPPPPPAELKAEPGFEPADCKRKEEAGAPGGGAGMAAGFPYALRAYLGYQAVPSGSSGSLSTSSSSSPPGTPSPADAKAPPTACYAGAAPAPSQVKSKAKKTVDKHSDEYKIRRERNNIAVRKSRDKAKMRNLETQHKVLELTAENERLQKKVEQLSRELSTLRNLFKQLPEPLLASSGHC
Procedure, shortened: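 RT-PCR/capillary electrophoresis fluorescence of reporter mRNA, 24 h post-dose, in HepG2 cells carrying transfected cis-promoter reporter units. Bidirectional curve fitting against DMSO baseline captures gain or loss of signal.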

Measured: AC50

CCCCCCCc1ccc(O)cc1
not listed: [9] | [10]
inactive: all other assays above

NC(=O)C(F)(F)C(F)(F)F
not listed: [5] | [8] | [10]
inactive: all other assays above

C=C(C)C(=O)OCC1CO1 (stereo not drawn)
not listed: [9] | [10]
inactive: all other assays above

CCOP(=S)(OCC)SCS(=O)(=O)CC
not listed: [10]
inactive: all other assays above

CNC(=O)Oc1ccc(N(C)C)c(C)c1
not listed: [5] | [8] | [10]
inactive: all other assays above

O=P(Oc1ccccc1)(Oc1ccccc1)Oc1ccccc1
active: [3] 13.5 µM | [6] 54 µM
inactive: [1] | [2] | [4] | [8]

CCCN(CCC)c1c([N+](=O)[O-])cc(C(C)C)cc1[N+](=O)[O-]
active: [2] 56.2 µM | [3] 5.57 µM | [5] 130 µM
not listed: [9] | [10]
inactive: all other assays above

CCOS(=O)(=O)OCC
not listed: [5] | [7] | [10]
inactive: all other assays above

CCCCN(CCCC)N=O
not listed: [7] | [10]
inactive: all other assays above

O=P(OCC(Br)CBr)(OCC(Br)CBr)OCC(Br)CBr (stereo not drawn)
active: [3] 8.35 µM | [4] 19.5 µM | [5] 53.9 µM | [9] 40.1 µM | [6] 20.6 µM
inactive: [1] | [2] | [7] | [8]

C=CC(=O)OCC(CC)(COC(=O)C=C)COC(=O)C=C
inactive: [1] | [9] | [6] | [7]
active: [2] 12.1 µM | [3] 16.8 µM | [4] 35.9 µM

Nc1cc2c3c(c1)C(c1ccccc1)=N[C@@H](NC(=O)c1cccnc1)C(=O)N3CC2
active: [9] 145 µM
inactive: [1] | [2] | [3] | [4] | [6]

CCCCc1ccc(O)cc1
active: [2] 71.4 µM | [5] 148 µM
not listed: [10]
inactive: all other assays above

CN(C)C(=O)Cl
not listed: [5] | [9] | [10]
inactive: all other assays above

C=CC(=O)OCC(F)(F)C(F)F
active: [2] 150 µM | [3] 67 µM
inactive: [1] | [4] | [9] | [6] | [7]

N#C/C=C/c1ccccc1
not listed: [5] | [9] | [10]
inactive: all other assays above

Cc1ccc(O)cc1C
not listed: [1] | [5]
inactive: all other assays above

ClC(Cl)c1ccccc1
not listed: [9] | [10]
inactive: all other assays above

O=[N+]([O-])c1ccc(Cl)c(Cl)c1
not listed: [8] | [9] | [10]
inactive: all other assays above

C/C(=N\NC(=O)Nc1cc(F)cc(F)c1)c1ncccc1C(=O)O
active: [4] 57.2 µM and 46.1 µM
inactive: [1] | [2] | [3] | [6]

O=S1(=O)OCC2C(CO1)C1(Cl)C(Cl)=C(Cl)C2(Cl)C1(Cl)Cl (stereo not drawn)
inactive: [2] | [9] | [6]
active: [1] 171 µM | [3] 8.33 µM | [4] 2.9 µM | [7] 171 µM

CCCCOCC1CO1 (stereo not drawn)
not listed: [5] | [8] | [10]
inactive: all other assays above

O=C(O)CF
not listed: [7] | [10]
inactive: all other assays above

ClC(Cl)(Cl)c1ccccc1
not listed: [7] | [9] | [10]
inactive: all other assays above

N#Cc1c(-c2ccc(Cl)cc2)[nH]c(C(F)(F)F)c1Br
inactive: [3] | [7] | [8]
active: [1] 0.019 µM | [2] 3.01 µM | [4] 0.0823 µM | [5] 0.0823 µM | [6] 8.08 µM

CCOP(=S)(OCC)SCSCC
inactive: [1] | [2] | [3] | [4] | [9] | [6]

Nc1ccc([N+](=O)[O-])cc1Cl
not listed: [5] | [10]
inactive: all other assays above

CCCCc1ccccc1
inactive: [1] | [2] | [3] | [4] | [9] | [6]

CCC1(c2ccccc2)C(=O)N=C(O)NC1=O (stereo not drawn)
not listed: [7] | [10]
inactive: all other assays above

CC(C)(C)N(NC(=O)c1ccc(Cl)cc1)C(=O)c1ccccc1
not listed: [10]
inactive: all other assays above

CC1(C)CN=C(NN=C(/C=C/c2ccc(C(F)(F)F)cc2)/C=C/c2ccc(C(F)(F)F)cc2)NC1
active: [1] 8.42 µM | [3] 8.29 µM | [6] 16.7 µM
not listed: [10]
inactive: all other assays above

c1ccc2c(c1)sc1ccccc12
not listed: [8] | [9] | [10]
inactive: all other assays above
